Assay outcomes deposited in PubChem BioAssay by Broad Institute.
MITF inhib: inhibitors of MITF; inhibition, % (concentration not given with the values); TRPM1 promoter luciferase, luminescence, 24 h; 0.28% of 37,000 active; AID 2240; in the data active = inhibition above about 85%;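 also: human melanocyte line stably carrying TRPM1 promoter luciferase reporter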
Hedgehog inh: blocks Sonic Hedgehog signaling. Shh-LIGHT2 Gli-luciferase reporter, 30 h. inhibition, % (no concentration beside the values). 2.1% of 22,000 active;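 active = mean inhibition across valid replicates above about 65%, limit read from the data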;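 also: pathway switched on by Shh-conditioned medium diluted 1 in 25 in low serum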
Large screens that a line does not name were inactive. This is one part of a sample in which hits are shown more often than they occur.

CC(Oc1ccc(Br)cc1)c1nc(-c2ccccn2)no1 (stereo unspecified)	none (no result: Hedgehog inh)
CCOC(=O)c1oc2ccccc2c1CO	Hedgehog inh 97.2
CCOC(=O)c1oc2ccc(C=NC(C)(C)C)c(Cl)c2c1C	none
CC(=O)O[C@@H]1CC2C(C)(C)CCC[C@]2(C)C2CC[C@]3(C)C(=CC(=O)O[C@H]3c3ccoc3)[C@@]21C (stereo partly specified)	none
C=C(C)C(=O)O[C@H]1[C@H]2C(=C)C(=O)O[C@@H]2C[C@@H](C)/C=C/C(=O)[C@](C)(O)[C@@H]1OC(C)=O	MITF inhib 89.8
COC(=O)CC(O)(CCCC(C)(C)O)C(=O)O[C@@H]1C(OC)=C[C@]23CCCN2CCc2cc4c(cc2[C@@H]13)OCO4 (stereo partly specified)	MITF inhib 93.4, Hedgehog inh 103.7
COC(=O)c1cccc(NC(=O)C(C)Oc2ccc3c(C)cc(=O)oc3c2)c1 (stereo unspecified)	none (no result: Hedgehog inh)
C=C[C@](C)(CC/C=C(\C)CC[C@H](O)C(C)(C)O)O[C@@H]1O[C@H](CO)[C@@H](O)[C@H](O)[C@H]1O	none
CSc1sc(C(=O)Sc2ccccc2)cc1S(=O)(=O)C(C)C	none
C/C=C(\CO)C(=O)O[C@H]1[C@H](O)[C@@H](C(=O)OC)O[C@@H]2C[C@H]3OC(n4cnc5c(N)ncnc54)[C@H](OC)[C@H]3O[C@]21O (stereo partly specified)	none
COc1ccc(Sc2ccccc2COC(C)=O)c(C(=O)O)c1	none
Cc1nc(-c2ccncc2)nc(NCCNc2cc(C(F)(F)F)ccn2)c1Cl	none
c1ccc(-c2cnc3nonc3n2)cc1	Hedgehog inh 82.4
OC(Cc1cccnc1)(c1ccccc1)c1ccccc1	Hedgehog inh 70.6
CC(C)(C)C1CCc2c(sc3nc(-c4cccs4)oc(=O)c23)C1 (stereo unspecified)	none
O=S(=O)(Cc1ccc(Cl)cc1)CC(O)COc1ccc(F)cc1 (stereo unspecified)	none
O=C(O)c1c2c(nc3ccccc13)CCC(c1ccccc1)C2 (stereo unspecified)	none (no result: Hedgehog inh)
CNC(=O)Cc1coc2ccc3ccccc3c12	none (no result: Hedgehog inh)
CC(=O)C1C(=O)[C@@H]2[C@H]3c4c[nH]c5cccc(c45)C[C@H]3C(C)(C)N2C1=O (stereo partly specified)	Hedgehog inh 77.0
C=CC(C)(CC/C=C(\C)C(O)CC=C(C)C)OC1OC(CO)C(O)C(O)C1O (stereo unspecified)	Hedgehog inh 78.2 (no result: MITF inhib)
O=C(O)COc1cccc(-c2nc3ccccc3s2)c1	MITF inhib 104.7 (no result: Hedgehog inh)
Cc1ccc(S(=O)(=O)Nc2cccc3c2O[C@H](CN(C)Cc2ccc(Cl)c(Cl)c2)[C@H](C)CN([C@@H](C)CO)C3=O)cc1	none
O=C1N=c2ccccc2=N/C1=N\C(=S)Nc1ccccc1	none
OC(c1ccccc1)c1oc2ccccc2c1-c1cnn(-c2ccccc2)c1 (stereo unspecified)	Hedgehog inh 97.7
COc1cccc(NC(=O)CCc2nc(-c3ccccc3Cl)no2)c1	none (no result: Hedgehog inh)
Nc1cccc(-c2nnc(SCC(=O)Nc3cccc(Cl)c3)n2-c2ccccc2)c1	none (no result: Hedgehog inh)
CC(=O)C1C(=O)C2C3c4c[nH]c5cccc(c45)CC3C(C)(C)N2C1=O (stereo unspecified)	none
C[C@H]1C(=O)N2c3ccccc3[C@@]3(O)C[C@@H]4C(=O)N[C@@](C)(c5nc6ccccc6c(=O)n54)N1[C@@H]23	none
COc1ccc(OC)c(-n2c(=S)[nH]c3cc(C(=O)NCc4ccc(F)cc4)ccc3c2=O)c1	Hedgehog inh 77.1
COc1ccc(OC)c(-n2c(=S)[nH]c3cc(C(=O)N4CCC(C(N)=O)CC4)ccc3c2=O)c1	none
OC(COc1ccc(F)cc1)(c1ccc(Cl)cc1)c1ccc(Cl)cc1	Hedgehog inh 74.6
O=C(CSc1nc2ccc([N+](=O)[O-])cc2[nH]1)Nc1cc(C(F)(F)F)cc(C(F)(F)F)c1	MITF inhib 86.7 (no result: Hedgehog inh)
O=C(CSc1nc2ccc([N+](=O)[O-])cc2[nH]1)Nc1ccc2c(c1)OCCO2	none (no result: Hedgehog inh)
O=C(O)c1cccc(NCc2cccnc2)c1	none (no result: Hedgehog inh)
O=C(CC(Sc1ccc(Br)cc1)C(=O)O)c1ccc(Cl)cc1 (stereo unspecified)	none
C=C1C(=O)O[C@H]2C1C[C@@H](OC(C)=O)[C@@]1(C)[C@@H](OC(C)=O)C[C@@H](OC(C)=O)C(=C)[C@H]21 (stereo partly specified)	none
Cc1cc2ncc(-c3ccccc3)nc2cc1C	none
CCN1C(=O)/C(=C/C=C2\Sc3ccc(Cl)cc3N2C)SC1=S	none
C[C@H](CO)N1C[C@H](C)[C@H](CN(C)Cc2ccc(Cl)c(Cl)c2)Oc2c(NS(=O)(=O)c3ccc(Cl)cc3)cccc2C1=O	Hedgehog inh 90.2
Cc1cccc(OCC(=O)Nc2cccc(-c3nc4ccccc4s3)c2)c1	none (no result: Hedgehog inh)
COc1ccc(CC(N)C(=O)N[C@H]2[C@@H](O)[C@H](n3cnc4c(N(C)C)ncnc43)O[C@@H]2CO)cc1 (stereo partly specified)	MITF inhib 92.1, Hedgehog inh 97.1
CC1(C)c2ccccc2N2CC(=O)NC21/C=C/c1ccc(N2CCOCC2)cc1 (stereo unspecified)	none
